Several values for one entry are separate records, joined by “and”; a condition that tells them apart may be missing. Equal values may be shown once. More than one record can exist for a structure, and the calls need not agree. Activity calls are given as the source filed them. How the source made its calls: active means hit-call score of the fitted dose curve at least 0.9, where 1 is the maximum; inactive means score below 0.9.

This test can be described thus: CCTE_Padilla_ZF_144hpf_TERATOSCORE: (Legacy) CCTE's 144 Hour Post-fertilization zebrafish Assay Teratoscore, Padilla Lab (AID 2283679).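 On AC50: teratogenicity score from eye scoring of death hatching and malformations at 144 hpf.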 The text has this:
CCTE_Padilla_ZF_144hpf is a whole embryo, multiplexed assay. Zebrafish embryos were exposed to chemicals starting 6 hr post-fertilization for 5 days in 96-well plates. Developing larvae were examined microscopically daily for malformation and mortality.CCTE_Padilla_ZF_144hpf_TERATOSCORE is one of one assay component(s) measured or calculated from the CCTE_Padilla_ZF_144hpf assay. It is designed to make measurements of developmental malformations and mortality as detected with brightfield microscopy.Data from the assay component CCTE_Padilla_ZF_144hpf_TERATOSCORE was analyzed into 1 assay endpoint. This assay endpoint, CCTE_Padilla_ZF_144hpf_TERATOSCORE, was analyzed in the positive analysis fitting direction relative to DMSO as the negative control and baseline of activity. Using a type of morphological reporter, gain-of-signal activity can be used to understand changes in developmental defect as they relate to the whole embryo. To generalize the intended target to other relatable targets, this assay endpoint is annotated to the malformation intended target family, where the subfamily is total.
Zebrafish husbandry: Wild type adult zebrafish (Danio rerio; undefined outbred stock obtained from Aquatic Research Organisms, Hampton, NH, 03842) were housed in an AAALAC-approved animal facility at 28C with a 14:10 h light: dark cycle (lights on at 08:30 h). Adult fish (2-3 females per male; density = 15-20 adults per tank) were kept in one of several 9-liter (L) flow-through colony tanks (Aquaneering Inc., San Diego, CA). All adults in a colony tank were placed in a 2 L (static) breeding tank (Aquatic Habitats, Apopka, FL) one hour prior to light onset. Typically, adults from two to three colony tanks were mated on the same day. Two hours after light onset the adults were returned to the colony tank. All embryos were gathered from each breeder tank, pooled, and placed in a 28C water bath for 2 h, followed by two washes with 0.06% bleach (v/v) in 10% Hanks' Balanced Salt Solution (13.7 mM NaCl 0.54 mM KCl, 25 uM Na2HPO4, 130 uM CaCl2 100 um MgSO4 and 420 um NaHCO3,), hereafter referred to as Hanks' solution, for 5 min in order to remove any residual bacteria or fungi. Immediately following washing, the embryos were examined, and healthy embryos were separated from dead or unfertilized eggs and moved into fresh Hanks'. Single Concentration Study: The chemicals were arrayed on a 96-well stock plate, 80 chemicals per plate, 20 mM concentration of each, with 16 DMSO (vehicle) controls. The embryos were exposed to the chemicals (80 Mfinal concentration, renewed daily) by immersion from 0 dpf until 5 dpf. Eighty micromolar was chosen as the highest concentration for two reasons (1) because the stock solutions were prepared at 20 mM in 100% DMSO. On 6 dpf, each embryo/larva was assessed for viability, hatching status and malformations. There were 4 embryos per concentration per chemical (each embryo on a separate microtiter plate). […] Chemical exposures: Zebrafish embryos were exposed in 96-well plates. Briefly, on day 0, approximately 6-8 h after fertilization, zebrafish embryos (with chorions) were placed 1 embryo per well in Millipore Multiscreen Nylon mesh plates (catalog number MANMN4050, Millipore Corp, Bedford, MA) and exposed to nominal concentrations of the chemicals. In each well, 1 ul of the chemical in DMSO from the stock plate was diluted with 250 ul of 10% Hanks' solution; the final DMSO concentration was 0.4% (v/v) in all wells; vehicle controls receives DMSO only. Each plate was sealed with a non-adhesive material (Type A, BioRad, Hercules, CA), covered with a lid, and wrapped in Parafilm to minimize evaporation. All embryos and larvae were kept in a 26C incubator with a 14:10 h light-dark cycle (with lights on at 08:30 h and off at 22:30 h). […]
Take `CC(C)(c1ccccc1)c1ccc(O)c(C(C)(C)c2ccccc2)c1`: the AC50 is 4.58 µM (active).
In the case of `CN(C)N=O`, the molecule was classed as inactive.
Regarding `CC(C)(C)c1cc(O)ccc1O`, the AC50 is 14.4 µM (active).
Same read-out and setting: with `Oc1cccc2cccnc12` the figure was 4.78 µM (active); with `O=[N+]([O-])c1ccc(O)c([N+](=O)[O-])c1`, 4.96 µM (active).
On to `CCN1CCC2(CC1)COc1cc3c(cc12)N(C(=O)c1ccc(-c2ccc(-c4nnc(C)o4)cc2C)cc1)CC3`, for which the outcome was inactive and the AC50 was 54 µM (active).
Take `CCCCCCCCc1ccc(O)cc1`: the AC50 was 5.21 µM (active).
Still for that read-out and setting: with `O=C1C2(Cl)C3(Cl)C4(Cl)C(Cl)(Cl)C5(Cl)C3(Cl)C1(Cl)C5(Cl)C24Cl` (stereo not given) the figure was 3.4 µM (active).
On the same count and under the same terms, with `Cn1sc(Cl)cc1=O` the figure was 14.9 µM (active).
Consider `NC(=O)O`, for which the outcome was inactive.
Turning to `COc1cc(-c2ccc(N)c(OC)c2)ccc1N`, the AC50 was 52.6 µM (active) and 79.3 µM (active).
Regarding `O=c1[nH]c(=O)[nH]c(=O)[nH]1`, the molecule was called inactive.
For `O=C(O)C(F)(F)C(F)(F)C(F)(F)C(F)(F)C(F)(F)C(F)(F)C(F)(F)C(F)(F)C(F)(F)C(F)(F)F`, the AC50 was 8.02 µM (active).
Still for that read-out and setting: with `CCOP(=S)(OCC)Oc1nc(Cl)c(Cl)cc1Cl` the figure was 4.72 µM (active).
Same read-out and setting: the figure for `CC(C)(C)CC(C)(C)c1ccc(O)cc1` is 4.55 µM (active).
With `CCC(C)(C)c1ccc(O)c(C(C)(C)CC)c1`, the AC50 was 4.87 µM (active) and 4.82 µM (active).
On to `CC(=O)[O][Hg][c]1ccccc1`, for which the AC50 was 0.066 µM (active).
As for `O=C(O)C(Cl)(Cl)Cl`, the call was inactive.
For `C[C@@H]1C[C@@H]([C@H](O)CC2CC(=O)NC(=O)C2)C(=O)[C@@H](C)C1`, the AC50 was 6 µM (active).
Still for that read-out and setting: the figure for `C=C(C)C(=O)[O][Sn]([CH2]CCC)([CH2]CCC)[CH2]CCC` is 0.0483 µM (active).
As to `CCOP(=S)(OCC)SCSP(=S)(OCC)OCC`, the AC50 was 5.5 µM (active).
Consider `C[C@]12CCC(=O)C[C@@H]1CC[C@@H]1[C@@H]2CC[C@]2(C)[C@@H](O)CC[C@@H]12`, for which the AC50 was 11.6 µM (active).
For the molecule `CC12CC1(C)C(=O)N(c1cc(Cl)cc(Cl)c1)C2=O` (stereo not given), the call was inactive.
As to `ClCC(Cl)CCl`, the outcome was inactive.

Source of the values: PubChem BioAssay (EPA / NIEHS).
